High-throughput results: PubChem BioAssay, several laboratories
Only a selection was taken, and hits are over-represented in it overall.
D1 allo mod = allosterically modulates the human D1 dopamine receptor; P21728; HEK293 D1, CRE-luciferase, dopamine EC30 potentiation; actives deviate in either direction; B-score at 10 µM; 5.9% of 58,000 active; AID 641;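 active = luminescence count or its row- and column-corrected plate score outside the 99.7% band of the plate's sample wells, on either side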
Target sequence (P21728 whole entry, looked up): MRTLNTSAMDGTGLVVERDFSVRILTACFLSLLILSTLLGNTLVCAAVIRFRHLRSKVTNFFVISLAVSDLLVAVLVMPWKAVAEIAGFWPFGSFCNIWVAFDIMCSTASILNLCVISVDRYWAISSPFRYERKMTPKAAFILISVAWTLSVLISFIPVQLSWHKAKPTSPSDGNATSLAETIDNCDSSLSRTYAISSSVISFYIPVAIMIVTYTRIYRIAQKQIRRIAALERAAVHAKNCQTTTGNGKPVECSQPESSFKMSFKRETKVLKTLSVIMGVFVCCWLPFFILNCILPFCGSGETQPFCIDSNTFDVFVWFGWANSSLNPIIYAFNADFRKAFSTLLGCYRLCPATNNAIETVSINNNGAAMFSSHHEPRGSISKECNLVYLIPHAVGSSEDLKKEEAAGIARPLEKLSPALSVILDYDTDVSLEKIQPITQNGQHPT
BAP1 inh = inhibitors of human BAP1 deubiquitinase; Q92560; recombinant BAP1, Ub-AMC hydrolysis fluorescence kinetic; hits give low values; calls only at 20 µM; 0.48% of 72,000 active; AID 436;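 active = activity remaining at or below 50% of control, provided the compound also passes the data quality filters; inactive = the rest, including low values that fail the filters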
DAT uptake mod = modulates human dopamine transporter uptake under cocaine | B-score at 10 µM | LLC-PK1 hDAT cells, [14C]-dopamine uptake with cocaine IC80; actives deviate in either direction | AID 449768 | Q01959 | 1.3% of 110,000 active;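 active = Z score or B-score, a plate-position-corrected score, falls beyond the plate's 99.7% confidence bounds, in either direction; inactive = both scores lie inside the 99.7% bounds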
D1 mod confirm = confirmation of human D1 dopamine receptor allosteric modulators; shares compounds with D1 allo mod; HEK293 D1 CRE-luciferase, dopamine EC30 potentiation; hits give high values; luminescence at 10 µM; 88% of 2,200 active; AID 642;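 active = luminescence in either of two replicates above the same-plate mean plus 3 SD of the low-dose dopamine control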
D1 no dopamine = activates D1 CRE-luciferase signal without dopamine present; HEK293 D1 CRE-luciferase, luminescence, no dopamine; hits give high values; shares compounds with D1 allo mod; 0.8% of 1,900 active; luminescence at 10 µM; in the data active = luminescence above about 3900
Isoprot counter = alters isoproterenol CRE-luciferase response in HEK293 cells; shares compounds with D1 allo mod; 63% of 2,200 active; HEK293 D1 CRE-luciferase, isoproterenol EC30 counter-screen; hits give high values; luminescence at 10 µM; AID 647;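 active = luminescence in either replicate above plate mean of wells with a partly effective reference agonist dose plus 3 SD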;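 note: isoproterenol raises cAMP through native beta-adrenoceptor Gs so signal bypasses D1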
Of the large screens only hits and unclear results are named; the others gave an inactive call (follow-up assays come after a bar, where shown).

COc1ccc(/C=N/O)cc1COc1ccc(NC(C)=O)cc1	D1 allo mod 4.7 | D1 mod confirm 6740 | D1 no dopamine inactive | Isoprot counter 3584
CCOC(=O)c1c(C)oc2c1c(C=NCc1ccccn1)c(O)c1ccccc12	D1 allo mod 4.17 | D1 mod confirm 12568 | D1 no dopamine inactive | Isoprot counter inactive
O=C(CSc1nc2c(c(=O)n1-c1ccc(F)cc1)SCC2)N1CCCC1	none
CCN1C(=O)NC(c2ccccc2[N+](=O)[O-])C(C(=O)OC2CCCCC2)=C1C (centres undefined)	none (no result: D1 allo mod, DAT uptake mod)
CC(C)[C@H](CO)Nc1nc(Nc2ccc(Cl)c(C(=O)O)c2)c2ncn(C(C)C)c2n1	none (no result: D1 allo mod, BAP1 inh)
N#Cc1c(N2CCN(C(=O)c3ccccc3)CC2)nc(-c2ccccc2)c2c1CCCC2	none (no result: D1 allo mod, BAP1 inh)
COc1ccc(-c2ccc(=O)n(CC(=O)Nc3nnc(C(C)C)s3)n2)cc1OC	none (no result: D1 allo mod, BAP1 inh)
CC(=O)N1c2ccccc2NC2=C(C(=O)CC(c3ccccc3)C2)C1c1ccc2c(c1)OCO2 (centres undefined)	none (no result: D1 allo mod, DAT uptake mod)
Cc1cccc(N(C(=O)Nc2ccccc2)C2=NCC(C)S2)c1 (centres undefined)	D1 allo mod 5.09 | D1 mod confirm 6412 | Isoprot counter 2700
CCC(C)(Nc1ccc(C)cc1)c1nnnn1-c1c(C)cccc1C (centres undefined)	none (no result: D1 allo mod, DAT uptake mod)
CCn1c(N2CCN(CC(=O)c3c(C)n(C)c4ccccc34)CC2)nc2c1c(=O)[nH]c(=O)n2C	D1 allo mod 3.5 | D1 mod confirm 8636 | D1 no dopamine inactive | Isoprot counter 4064
c1ccc(-c2n[nH]nc2-c2ccccc2)cc1	D1 allo mod 17 | D1 mod confirm 18456 | Isoprot counter 3416
c1ccc(-c2nnc(-c3ccccn3)nc2-c2ccccc2)cc1	none (no result: D1 allo mod, DAT uptake mod)
CCOC(=O)c1c(NC(=O)c2ccc(OC)cc2OC)sc2c1CCC2	none (no result: D1 allo mod, DAT uptake mod)
COc1ccc(/C=N/n2cnnc2SCCO)cc1OC	D1 allo mod 2.57 | D1 mod confirm 14424 | D1 no dopamine inactive | Isoprot counter 4036
COc1cc(NC(=O)COc2ccccc2C(C)(C)C)c(OC)cc1Cl	none (no result: D1 allo mod, DAT uptake mod)
CC(C)Cc1nc(N2CCCCC2)c(C#N)c2c1CCC2	none (not shown: BAP1 inh)
COCCNc1cccc2c1C(=O)c1ccccc1C2=O	none (no result: D1 allo mod, DAT uptake mod)
COC(=O)CCc1c(C)c(C#N)c2nc3ccccc3n2c1N1CCCC1	D1 allo mod 5.5 | D1 mod confirm 10456 | Isoprot counter 3348
COc1nc(NS(=O)(=O)c2ccc(C)cc2)nc(C)c1Br	none (no result: D1 allo mod, DAT uptake mod)
CCn1c(SCC(=O)Nc2sc(C)c(C)c2C#N)nnc1C(C)C	D1 allo mod 4.5 | D1 mod confirm inactive | D1 no dopamine inactive | Isoprot counter inactive
COc1ccc(OC)c(C2C(C(C)=O)=C(O)C(=O)N2CCC(=O)O)c1 (centres undefined)	D1 allo mod 2.67 | D1 mod confirm inactive | D1 no dopamine inactive | Isoprot counter inactive
COc1cccc(-c2cc(C(F)(F)F)nc(NCc3ccco3)n2)c1	D1 allo mod 3.01 | D1 mod confirm 7368 | Isoprot counter 2868
CCOC(=O)C1CCN(C(=O)c2ccco2)CC1	D1 allo mod 4.42 | D1 mod confirm inactive | D1 no dopamine inactive | Isoprot counter inactive
Cc1ccc(Cn2ncc3c(N4CCOCC4)ncnc32)cc1	none (no result: D1 allo mod)
COCCn1c(SCC(=O)Nc2sc(C)c(C)c2C#N)nnc1C(C)C	none
COc1ccc2c(C)c(Cl)c(=O)oc2c1	none
Cc1ccc(NC(=O)c2ccccc2NS(=O)(=O)c2ccc(Cl)cc2)c(C(=O)c2ccccc2)c1	none (no result: D1 allo mod, DAT uptake mod)
N#Cc1c(N)sc(=S)c2c1CCCCC2	none (no result: D1 allo mod)
Cn1c(N2CCC(C(N)=O)CC2)nc2c1c(=O)n(Cc1ccc(Cl)cc1)c(=O)n2C	none
Cn1ccnc1SCC(=O)Nc1ccccc1	none (no result: D1 allo mod, BAP1 inh)
Cn1c(=O)c2c(nc(Br)n2Cc2c(F)cccc2Cl)n(C)c1=O	none (no result: DAT uptake mod)
O=C(Nc1ccc(OCc2ccccc2)cc1)C1c2ccccc2Oc2ccccc21	none (no result: D1 allo mod, DAT uptake mod)
COC(=O)c1ccc(OC)c(CSc2nnc(COc3ccc(OC)cc3)o2)c1	D1 allo mod 6.44 | D1 mod confirm inactive | D1 no dopamine inactive | Isoprot counter inactive
CCn1c(SCC#N)nc2c(c1=O)C1(CCCC1)Cc1ccccc1-2	D1 allo mod 2.5 | D1 mod confirm 7420 | Isoprot counter inactive
c1ccc2c(c1)CCN(c1nc3ccccc3n3cnnc13)C2	D1 allo mod 7.94 | D1 mod confirm 13016 | D1 no dopamine inactive | Isoprot counter 4428
CN(C)c1ccc(-c2nn3c(-c4ccccc4Cl)nnc3s2)cc1	none (not shown: BAP1 inh)
O=C(Nc1nc(-c2ccccc2)c(C(=O)c2ccccc2)s1)c1cccc([N+](=O)[O-])c1	none (no result: D1 allo mod, DAT uptake mod)
CCCN1Cc2cccc(C(=O)NCc3ccc4c(c3)OCO4)c2C1=O	D1 allo mod 11.5 | D1 mod confirm 15396 | D1 no dopamine inactive | Isoprot counter 4224
Cc1cccc(OCC(=O)N2CCN(C(=O)COc3cccc(C)c3)CC2)c1	none (no result: D1 allo mod, DAT uptake mod)
Cc1ccccc1-c1c(C)oc2c(C)c(O)ccc2c1=O	none (no result: D1 allo mod, DAT uptake mod)
O=C(NC1CCCCC1)c1cc2nc(-c3ccco3)cc(C(F)(F)F)n2n1	none (not shown: BAP1 inh)
O=C(CC1SC(=NC2CCCCC2)NC1=O)Nc1ccccc1 (centres undefined)	D1 allo mod 2.59 | D1 mod confirm 6104 | D1 no dopamine inactive | Isoprot counter inactive
O=C(Nc1ncc(S(=O)(=O)c2ccc([N+](=O)[O-])cc2)s1)c1ccco1	none (no result: D1 allo mod, DAT uptake mod)
Cc1ccc(C(=O)CSc2nnc(-c3ccco3)n2Cc2ccccc2)cc1	none
COc1ccccc1C1=Nn2c(nnc2C2CCCCC2)SC1	D1 allo mod 10.5 | D1 mod confirm 20508 | D1 no dopamine inactive | Isoprot counter 6996
CCCCc1nc(NCCN2CCOCC2)c(C#N)c2c1COC(C)(C)C2	D1 allo mod 5.8, DAT uptake mod 2.65 | D1 mod confirm 11452 | D1 no dopamine inactive | Isoprot counter 8292
CCCCCc1ccc(C(=O)CCN(C)C)cc1	none (no result: D1 allo mod, DAT uptake mod)
N#CCSc1ncnc2sc3c(c12)CCC3	D1 allo mod 4.9 | D1 mod confirm 12888 | D1 no dopamine inactive | Isoprot counter inactive
COc1cc(-c2nc(S(=O)(=O)c3ccc(C)cc3)c(N3CCOCC3)o2)cc(OC)c1OC	D1 allo mod 5.43 (no result: DAT uptake mod) | D1 mod confirm 8652 | D1 no dopamine inactive | Isoprot counter 5140
CC1CCN(c2ccc([N+](=O)[O-])c(NCCOc3ccc(F)cc3)c2)CC1	none (no result: D1 allo mod, DAT uptake mod)
Cc1cccc(NC(=O)CC2SC(=NC3CCCCC3)NC2=O)c1 (centres undefined)	none (no result: BAP1 inh)
Cc1ccccc1-n1nc2c(c1NC(=O)c1ccc(S(=O)(=O)N3CCCCC3)cc1)CSC2	none (no result: D1 allo mod, DAT uptake mod)
O=C(CSc1nc2ccccc2o1)Nc1nc2ccccc2s1	none
CCOC(=O)c1sc(NC(=O)CSc2nnc3c4ccccc4n(CC)c3n2)nc1C	none (no result: DAT uptake mod)
COc1ccccc1C(=O)Nc1cc(-c2nc3cc(Cl)ccc3o2)ccc1C	none (no result: D1 allo mod, DAT uptake mod)
